Compound activity: PubChem, National Center for Advancing Translational Sciences (NCATS)
IL1B secr inh – blocks inflammasome-driven IL-1 beta release. activity change, % at 57.5 µM. 4.7% of 360,000 active. THP-1 LPS/ATP IL-1B secretion, AlphaLISA, 16 h; hits give low values; in the data active = activity change below about -50%; inconclusive = mostly about -30% to -49%
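THP-1 cells pretreated 1 hr with compounds (up to 57.5 uM final), then stimulated with LPS (250 ng/mL final) plus ATP (1.25 mM final); secreted IL-1B measured by AlphaLISA after 16 hr, decreased signal indicating inhibition.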
HT1080 IDH1KD tx – kills HT-1080 cells with IDH1 knockdown. HT-1080 IDH1 knockdown viability, ATP luminescence, 48 h. Potency, µM (highest dose often 46.1 µM), for inactives: at the top dose activity, negative = toxicity, most hits filed as cytotoxic. 2% of 360,000 active. AID 686971;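 also: potency is read from the fitted curve at half-maximal effect; 0% = DMSO wells and -100% = cell-free medium wells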
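After a 2 h attachment period, IDH1KD HT-1080 cells took pin-transferred compound for 48 h at 37 °C; ATP-based luminescence after 10 min room-temperature reagent incubation reported viability.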
KB-3-1 cytotox – kills parental KB-3-1 adenocarcinoma cells; KB-3-1 viability, CellTiter-Glo ATP luminescence, 72 h; Potency, µM (doses to about 46.1 µM), usual class: cytotoxic; 1.4% of 400,000 active; also: potency is read from the fitted curve at half-maximal effect; nearly all actives have a fitted effect of over 60% in size
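Cytotoxicity in the drug-sensitive parental line KB-3-1 was scored as loss of CellTiter-Glo luminescence following 72 h incubation with compound. Values come from curve fitting of normalized concentration-response data.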
KB-V1 cytotox – kills drug-selected multidrug resistant KB-V1 cells; 3.4% of 400,000 active; Potency, µM (top dose mostly 46.1 µM), actives largely listed as cytotoxic; KB-V1 MDR cells viability, CellTiter-Glo, 72 h; also: potency is read from the fitted curve at half-maximal effect; nearly all actives have a fitted effect of over 60% in size
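Compound-treated KB-V1 multidrug-resistant cells, 72 h, 37 degrees C; viability by CellTiter-Glo. Fitted qHTS curves give the values.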
HT1080NT lethal – kills 2HG-producing HT-1080-NT fibrosarcoma cells. HT-1080-NT fibrosarcoma viability, CellTiter-Glo ATP luminescence, 48 h. Potency, µM (series often up to 46.1 µM), inactives show at the highest dose activity, negative = less viability, most hits filed as cytotoxic. 1.6% of 360,000 active;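 also: NT is the 2HG producing partner of a matched IDH1 knockdown line; potency is read from the fitted curve at half-maximal effect; 0% = DMSO-treated cells and -100% = media-only wells without cells; nearly all actives have a fitted effect of over 55% in size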
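Viability by CellTiter-Glo luminescence after 48 h compound exposure at 37C of HT-1080-NT cells (750/well, RPMI, 5% FBS). % activity scaled between DMSO wells and medium-only wells, then curve-fitted and categorized by curve class.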
The depositor's hits bear a star; i = inactive; u = inconclusive; x = no result given; [ ] = dose if it differs, or a comment. Rows were chosen to be rich in hits. Some 8.8% of all compounds tested hit in one or more screens of this group. Unless noted, calls follow the shape of the dose curve; as a rule, active = well fitted curve in the direction sought with a large enough effect; inconclusive = small, poorly fitted or top-dose-only effect, or another doubt; inactive = no such curve, though single readings can be large; an effect the other way counts as inactive or inconclusive. Unless noted, % is scaled to controls: 0 for no effect and ±100 for the full control effect.

SMILES | IL1B secr inh | HT1080 IDH1KD tx | KB-3-1 cytotox | KB-V1 cytotox | HT1080NT lethal
CN1CCN(c2nc(-c3ccc(Cl)cc3Cl)nc3ccccc23)CC1 | u | u | i | u | u
Cc1ccc(O)c(NC(=O)CSc2ccc(Cl)cc2)c1 | u | -11% | i | i | -5%
Cc1cccc(-n2ncc3c(NCCN4CCOCC4)ncnc32)c1 | -16 | 10% | i | i | 15%
Cc1ccc(Nc2nc(N)nc(CN3CCN(Cc4ccc5c(c4)OCO5)CC3)n2)cc1 | u | 1%[9.24 µM] | i | u | -14%
COc1ccc(NC(=O)C(=O)NCCC2CCCCN2S(=O)(=O)c2ccccc2)cc1 (stereo not drawn) | -1 | 13µM* | 4.6µM* | u | u
CCCCOc1cccc(C(=O)Nc2ccc(NC(=O)c3cccs3)cc2)c1 | 28 | 15µM* | i | i | 21µM*
CCc1ccc(-c2nc(CN3CCCC(C(=O)NCCc4ccc(OC)c(OC)c4)C3)c(C)o2)cc1 (stereo not drawn) | -59* | u | 23µM* | 2.3µM* | -30%
N#Cc1ccc(C(=O)N2CCCCC2c2cc(C(=O)Nc3ccccc3Cl)no2)cc1 (stereo not drawn) | -6 | 18% | i | i | 25%
CC(=O)N1CCC2(CC1)OC(=O)C(C)=C2C(=O)NCc1ccc(Cl)cc1 | x | x | i | i | x
COC(=O)c1c(NC(=O)c2cccc(S(=O)(=O)N3CCN(C)CC3)c2)sc(C)c1C | -77* | -26% | i | i | -13%
COc1ccc(-c2noc(C3CCCN(C(=O)c4ccc(F)cc4)C3)n2)cc1 (stereo not drawn) | u | u | u | i | -13%
Cc1ccc(NC(=O)Cn2cc(C(F)(F)F)cc(Cl)c2=O)cc1Cl | -13 | 4% | i | u | 6%
CSCCC(=O)Nc1nc(-c2ccccn2)cs1 | 17 | -5% | i | u | -16%
COc1ccc(/C=C/C(=O)NC2CCCCCCC2)cc1S(=O)(=O)N1CCOCC1 | 0 | u | u | 23µM* | u
COc1ccc(C2CC(=O)C(CS(=O)(=O)c3ccccc3)C(=O)C2)cc1 (stereo not drawn) | -17 | 0% | i | i | 1%
COc1ccc(Cl)cc1NC(=O)CN(C)CC(=O)NCc1ccc(F)cc1 | -14 | -6% | i | u | -12%
COc1ccc(CC(=O)OC(C)C(=O)NC2CCCCC2C)cc1 (stereo not drawn) | 7 | 12% | i | i | 17%
Cc1c(C#N)c(O)n(CCO)c(=O)c1N=Nc1ccc2c(c1)COC2=O | -57* | 0% | i | i | -5%
O=C(Nc1ccccc1)N1CCCC(c2nc(-c3cccs3)no2)C1 (stereo not drawn) | 16 | -25% | i | 12µM* | -2%
O=C(Cc1ccc(NC(=O)N2CCCCc3ccccc32)cc1)Nc1ccccc1Br | x | x | i | u | x
CCN(c1cccc2ccccc12)S(=O)(=O)c1ccc(Cl)nc1 | -75* | -8% | u | i | -9%
CCc1[nH]nc2c1C(c1ccsc1)C(C#N)=C(N)O2 (stereo not drawn) | u | 7% | u | i | 1%
CCOc1ccc(NC2=CC(=O)C(=O)c3ccccc32)cc1 | -55* | u | 6.5µM* | 4.1µM* | u
Cc1ccc(S(=O)(=O)N2CCC(CN3C(=O)c4cccc5cccc(c45)C3=O)CC2)cc1 | -4 | 3% | i | i | 6%
CC1=C(C(=O)OCc2cc(C)on2)N2C(=O)[C@@H](NC(=O)OCc3cc(C)on3)[C@H]2SC1 | 13 | 14% | i | i | 10%
SMILES | IL1B secr inh | HT1080 IDH1KD tx | KB-3-1 cytotox | KB-V1 cytotox | HT1080NT lethal
Cc1cc(C)c2cc(CN(Cc3ccc4c(c3)OCO4)Cc3nnnn3Cc3ccco3)c(=O)[nH]c2c1 | -62* | -18% | u | u | -19%
CSc1cccc(NC(=O)C2CCCN(S(=O)(=O)c3ccc(F)cc3)C2)c1 (stereo not drawn) | -15 | u | i | u | -30%
O=C(c1ccccc1)C1OC1C(=O)c1ccccc1 (stereo not drawn) | -96* | u | u | u | u
COc1cccc(CNc2nc3cc(-c4ccc(F)cc4)sc3c(=O)n2C)c1OC | -16 | u | i | i | -13%
OCCN1CCN(c2ncnc3c2sc2nc(N4CCOCC4)c4c(c23)CCC4)CC1 | -77* | 9%[9.24 µM] | i | i | u
Cc1ccc(C)c(OCCCCn2ccnc2)c1 | -13 | -23% | i | u | u
Cc1c(NC(=O)c2cnc(Cl)c(Cl)c2)c(=O)n(-c2ccccc2)n1C | 1 | -1% | i | i | 8%
CCC1C(=O)C(C)(C)C(=O)OC1c1ccc([N+](=O)[O-])cc1 (stereo not drawn) | -4 | 13% | i | i | 19%
CCc1ccc(C(=O)CSc2nnc(C3CC3)n2C2CC2)cc1 | -13 | 24% | i | 12µM* | 8%
Cc1ccc(S(=O)(=O)NCCC(=O)N2CCOCC2)cc1C | 16 | 2% | i | i | 3%
C[C@H](CO)N1C[C@H](C)[C@@H](CN(C)Cc2ccc(F)cc2)Oc2ncc(Br)cc2C1=O | 15 | 15% | i | i | 6%
CC(=O)OC1CCC2C3CCc4cc(O)ccc4C3CCC12C (stereo not drawn) | 31 | u | i | 18µM* | u
COc1cc(C(=S)N2CCCC2)ccc1OCc1ccccc1 | -3 | -4% | i | u | -1%
Cc1ccccc1OCCn1cnc2cc([N+](=O)[O-])ccc2c1=O | 0 | -20% | i | u | -16%
Cc1noc(C)c1CSc1nnc(-c2cccnc2)n1C1CCCCC1C (stereo not drawn) | 24 | 0% | i | 23µM* | -1%
CCS(=O)(=O)Nc1ccc(C2=NN(C(=O)c3ccco3)C(c3ccco3)C2)cc1 (stereo not drawn) | -4 | 16µM* | 3.7µM* | u | u
Cc1ccc2nc(-c3ccc(C)c(NC(=O)COc4ccc(Br)cc4)c3)oc2c1 | x | x | u | i | x
CC(C)(C)c1ccc(-c2nnc(SCCC#N)n2C2CCCC2)cc1 | -51* | u | u | u | u
COc1ccc(Cl)cc1NC(=O)CN(C)C(=O)CCC(=O)c1cc(C)sc1C | -53* | -14% | i | i | -5%
CCCn1c(SCC(=O)Nc2ccc3c(c2)OCO3)nc2c1c(=O)n(C)c(=O)n2C | 31 | -10% | i | u | -12%
Cc1cc(NC(=O)c2cccc(Br)c2)n[nH]1 | -2 | 2% | i | i | 2%
CCOC(=O)C1CCCN(CCC(=O)Nc2ccc(Br)cc2)C1 (stereo not drawn) | -60* | -19% | i | i | -2%
CCn1c(SCC(N)=O)nnc1-c1ccc2[nH]c(C)c(C)c2c1 | 1 | 15% | 5.8µM* | 21µM* | 19%
CC(O)CSc1nc2c(c(=O)n(C)c(=O)n2C)n1CCCc1ccccc1 (stereo not drawn) | 21 | -7% | u | i | -4%
